Source: PubChem BioAssay AID1159580 (chemical genetic matrix, 2015)
About 2,000 (36%) of roughly 5,500 compounds were called active. About 18% were inconclusive and are not listed. Cut-off read from the data, not from the text of the source: active = normalized growth mostly below about 0.91 (no sharp cut-off); inconclusive = no clear call, values can overlap the other calls; inactive = mostly above about 0.92. The list shows a part of the results.

Assay: chemical genetic growth profiling, strain panel (AID 1159580);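 note: tested at 20 µM; growth read once vehicle control cultures reached saturation at 30 °C; 1 = growth at the plate median or of vehicle wells; lower values mean less growth of the strain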
Conditions: growth OD

Measured: normalized growth

O=C(O)c1ccc(S(=O)(=O)N(Cl)Cl)cc1
inactive: S. cerevisiae deletion strains, locus YJR066W, strain TOR1, hits give low values 0.916 | S. cerevisiae deletion strains, locus YKL009W, strain mrt4, hits give low values 0.99 | S. cerevisiae deletion strains, locus YKL068W, hits give low values 1 | S. cerevisiae deletion strains, locus YKL085W, strain MDH1 (second series), hits give low values 1.01 | S. cerevisiae deletion strains, locus YKL085W, strain MDH1, hits give low values 1.01 | S. cerevisiae deletion strains, locus YKL160W, strain elf1, hits give low values 1.05 | S. cerevisiae deletion strains, locus YKL190W, strain CNB1, hits give low values 1 | S. cerevisiae deletion strains, locus YKR001C, strain vps1, hits give low values 1.02 | S. cerevisiae deletion strains, locus YKR026C, strain gcn3, hits give low values 0.977 | S. cerevisiae deletion strains, locus YKR091W, strain srl3, hits give low values 0.989 | S. cerevisiae deletion strains, locus YLL001W, strain dnm1, hits give low values 1.03 | S. cerevisiae deletion strains, locus YLL026W, hits give low values 0.976 | S. cerevisiae deletion strains, locus YLL041C, strain sdh2, hits give low values 0.989 | S. cerevisiae deletion strains, locus YLR027C, strain aat2, hits give low values 0.985 | S. cerevisiae deletion strains, locus YLR039C, strain RIC1, hits give low values 0.985 | S. cerevisiae deletion strains, locus YLR058C, strain SHM2, hits give low values 1.01 | S. cerevisiae deletion strains, locus YLR102C, strain apc9, hits give low values 1.02 | S. cerevisiae deletion strains, locus YLR113W, strain HOG1, hits give low values 0.961 | S. cerevisiae deletion strains, locus YLR221C, strain rsa3, hits give low values 1.02 | S. cerevisiae deletion strains, locus YLR258W, strain gsy2, hits give low values 0.994 | S. cerevisiae deletion strains, locus YLR262C, strain YPT6 (second series), hits give low values 1 | S. cerevisiae deletion strains, locus YLR262C, strain YPT6, hits give low values 0.995 | S. cerevisiae deletion strains, locus YLR268W, strain sec22, hits give low values 1 | S. cerevisiae deletion strains, locus YLR320W, strain mms22, hits give low values 1.05 | S. cerevisiae deletion strains, locus YLR330W, strain CHS5, hits give low values 0.999 | S. cerevisiae deletion strains, locus YLR342W, strain FKS1 (second series), hits give low values 0.993 | S. cerevisiae deletion strains, locus YLR342W, strain FKS1, hits give low values 0.983 | S. cerevisiae deletion strains, locus YLR357W, strain rsc2, hits give low values 1.01 | S. cerevisiae deletion strains, locus YLR370C, strain arc18, hits give low values 0.974 | S. cerevisiae deletion strains, locus YLR371W, strain rom2, hits give low values 1.01 | S. cerevisiae deletion strains, locus YLR384C, strain iki3, hits give low values 0.988 | S. cerevisiae deletion strains, locus YLR418C, strain cdc73, hits give low values 0.951 | S. cerevisiae deletion strains, locus YML016C, strain PPZ1, hits give low values 1.01 | S. cerevisiae deletion strains, locus YML032C, strain rad52, hits give low values 1.02 | S. cerevisiae deletion strains, locus YML120C, strain ndi1, hits give low values 1.03 | S. cerevisiae deletion strains, locus YML124C, strain tub3, hits give low values 1.03 | S. cerevisiae deletion strains, locus YMR058W, strain fet3, hits give low values 0.983 | S. cerevisiae deletion strains, locus YMR078C, strain ctf18, hits give low values 1.03 | S. cerevisiae deletion strains, locus YMR125W, strain sto1, hits give low values 1.02 | S. cerevisiae deletion strains, locus YMR129W, hits give low values 0.984 | S. cerevisiae deletion strains, locus YMR205C, strain PFK2, hits give low values 1.04 | S. cerevisiae deletion strains, locus YMR223W, strain ubp8, hits give low values 1.02 | S. cerevisiae deletion strains, locus YMR231W, strain pep5, hits give low values 0.978 | S. cerevisiae deletion strains, locus YMR307W, strain GAS1, hits give low values 0.964 | S. cerevisiae deletion strains, locus YNL067W, strain RPL9B, hits give low values 1 | S. cerevisiae deletion strains, locus YNL071W, strain lat1, hits give low values 0.998 | S. cerevisiae deletion strains, locus YNL128W, strain TEP1, hits give low values 1.02 | S. cerevisiae deletion strains, locus YNL183C, strain NPR1, hits give low values 0.926 | S. cerevisiae deletion strains, locus YNL209W, strain ssb2, hits give low values 0.983 | S. cerevisiae deletion strains, locus YNL233W, strain BNI4, hits give low values 0.997 | S. cerevisiae deletion strains, locus YNL248C, strain rpa49, hits give low values 1.06 | S. cerevisiae deletion strains, locus YNL250W, strain rad50, hits give low values 1.02 | S. cerevisiae deletion strains, locus YNL271C, strain bni1, hits give low values 1.03 | S. cerevisiae deletion strains, locus YNL298W, strain CLA4, hits give low values 1.05 | S. cerevisiae deletion strains, locus YNL307C, strain MCK1, hits give low values 1.01 | S. cerevisiae deletion strains, locus YNL322C, strain KRE1 (second series), hits give low values 0.992 | S. cerevisiae deletion strains, locus YNR049C, strain mso1, hits give low values 0.975 | S. cerevisiae deletion strains, locus YNR052C, strain pop2, hits give low values 1.01 | S. cerevisiae deletion strains, locus YOL006C, strain TOP1, hits give low values 1.01 | S. cerevisiae deletion strains, locus YOL012C, strain htz1 2.24 | S. cerevisiae deletion strains, locus YOL147C, strain pex11, hits give low values 1.02 | S. cerevisiae deletion strains, locus YOR001W, strain rrp6, hits give low values 0.944 | S. cerevisiae deletion strains, locus YOR061W, strain CKA2, hits give low values 1.01 | S. cerevisiae deletion strains, locus YOR069W, strain VPS5, hits give low values 0.998 | S. cerevisiae deletion strains, locus YOR070C, strain gyp1, hits give low values 0.967 | S. cerevisiae deletion strains, locus YOR080W, strain dia2, hits give low values 0.969 | S. cerevisiae deletion strains, locus YOR083W, strain WHI5, hits give low values 1.05 | S. cerevisiae deletion strains, locus YOR106W, strain vam3, hits give low values 1.06 | S. cerevisiae deletion strains, locus YOR136W, strain idh2, hits give low values 1.02 | S. cerevisiae deletion strains, locus YOR144C, strain elg1, hits give low values 1.02 | S. cerevisiae deletion strains, locus YOR184W, strain ser1, hits give low values 0.992 | S. cerevisiae deletion strains, locus YOR231W, strain MKK1, hits give low values 0.971 | S. cerevisiae deletion strains, locus YOR265W, strain rbl2, hits give low values 0.981 | S. cerevisiae deletion strains, locus YOR270C, strain vph1, hits give low values 1.01 | S. cerevisiae deletion strains, locus YOR290C, strain snf2, hits give low values 1 | S. cerevisiae deletion strains, locus YOR316C, strain cot1, hits give low values 1.02 | S. cerevisiae deletion strains, locus YPL051W, strain arl3, hits give low values 1.02 | S. cerevisiae deletion strains, locus YPL055C, strain LGE1, hits give low values 0.979 | S. cerevisiae deletion strains, locus YPL078C, strain atp4, hits give low values 1.05 | S. cerevisiae deletion strains, locus YPL106C, strain sse1, hits give low values 0.985 | S. cerevisiae deletion strains, locus YPL240C, strain hsp82, hits give low values 0.989 | S. cerevisiae deletion strains, locus YPL241C, strain CIN2, hits give low values 1 | S. cerevisiae deletion strains, locus YPL256C, strain CLN2, hits give low values 0.97 | S. cerevisiae deletion strains, locus YPR119W, strain clb2, hits give low values 1.02 | S. cerevisiae deletion strains, locus YPR141C, strain kar3, hits give low values 1.02 | S. cerevisiae deletion strains, locus YPR163C, strain tif3, hits give low values 1.04 | S. cerevisiae deletion strains, locus YPR167C, strain met16, hits give low values 1.02 | S. cerevisiae deletion strains, strain wtn01, hits give low values 1.01 | S. cerevisiae strains, strain wild type, hits give low values 1
